{"source": "ChEMBL document CHEMBL3988442", "about": "“University of Dundee, Small-Polar-MMV Screening Library” (2021)", "note": "The campaign covered roughly 48,000 compounds. About 13,000 (27%) showed an effect of 50% or more. The list shows a part of the results."}
{"test_system": "Wolbachia pipientis", "experiment": "Anti-Wolbachia Cell-Based Screen", "type": "functional", "design": "scale not given: in the data most compounds retested in dose-response had high values", "details": "5 µM", "units": {"Percent Effect": "%"}}
{"smiles": "CC(C)c1nc(C(=O)N2C[C@H](C(C)C)[C@@H](N)C2)cs1", "Percent Effect": -1.889}
{"smiles": "O=C(NCc1cccc(F)c1)Nc1ccn(CCN2CCOCC2)n1", "Percent Effect": -19.73}
{"smiles": "Cc1ccc(OCCN(C)C(C)c2cccc(S(N)(=O)=O)c2)cc1", "note": "(stereo unspecified)", "Percent Effect": 121.8}
{"smiles": "Cc1cc(NC(=O)NCC(C)O)n(C)n1", "note": "(stereo unspecified)", "Percent Effect": -6.671}
{"smiles": "CCc1cnc(N)nc1N1CCCC2(CCOCC2)C1", "Percent Effect": 7.215}
{"smiles": "CC(=O)N1CCCN(C(=O)NCCCc2cn[nH]c2C)CC1", "Percent Effect": 5.241}
{"smiles": "Cc1nccnc1N1CC[C@@H](NC(=O)c2cnccn2)[C@H](O)C1", "Percent Effect": -17.03}
{"smiles": "Cc1ccc(Oc2ncccc2C(=O)N(C)CCCN(C)C)c(C)c1", "Percent Effect": 137.8}
{"smiles": "CN1CCN(c2ccc3ccc(C(=O)N4CCCCO4)cn23)CC1.O=C(O)C(F)(F)F", "Percent Effect": -14.14}
{"smiles": "COc1ccc(S(=O)(=O)NCCCc2nnc3nc(C)cc(C)n23)cc1", "Percent Effect": 128.4}
{"smiles": "CCNc1ncc(C(=O)NC(CCN(C)C)c2ccccc2)cn1", "note": "(stereo unspecified)", "Percent Effect": 13.66}
{"smiles": "Brc1ccc(CN2CCC(NCc3ncc[nH]3)CC2)cc1", "Percent Effect": 0.1556}
{"smiles": "OCc1c(Cl)ncn1-c1ccc(F)cc1", "Percent Effect": 124.8}
{"smiles": "Cc1cnn(CC2CCCN2CCCc2nc3ccccc3o2)c1", "note": "(stereo unspecified)", "Percent Effect": 11.07}
{"smiles": "CC(C)CN1CCC2(C1)CN(S(=O)(=O)c1cn(C)cn1)C2.O=C(O)C(F)(F)F.O=C(O)C(F)(F)F", "Percent Effect": 81.89}
{"smiles": "CC(Oc1cccc(Cl)c1)C(=O)Nc1cnn(CCN(C)C)c1", "note": "(stereo unspecified)", "Percent Effect": -6.613}
{"smiles": "CCc1nc2n(n1)CC(Nc1cc(C)nc3ncnn13)CC2", "note": "(stereo unspecified)", "Percent Effect": -9.549}
{"smiles": "Cn1cc(C(=O)NC[C@H]2OC[C@@H]3CCN(C4CCOCC4)C[C@@H]32)cn1.O=C(O)C(F)(F)F", "Percent Effect": -10.96}
{"smiles": "COCC(C)(CCO)NC(=O)Nc1c(F)cccc1Br", "note": "(stereo unspecified)", "Percent Effect": 1.184}
{"smiles": "COCCC(=O)N1CCc2nc(N3CCOCC3)nc(NC(C)C)c2C1", "Percent Effect": -19.12}
{"smiles": "CCc1nnc(C2Cc3ccccc3CN2Cc2cc(C)no2)o1", "note": "(stereo unspecified)", "Percent Effect": -1.172}
{"smiles": "Cc1cnccc1CN1CC[C@H](Oc2cccc(F)c2)[C@@](C)(O)C1", "Percent Effect": 130.7}
{"smiles": "O=C(CNC(=O)c1cnc2ccccc2c1O)NCCn1ccnc1", "Percent Effect": -3.022}
{"smiles": "CC(c1cccnc1)N1CCN(CCO)CC1", "note": "(stereo unspecified)", "Percent Effect": 9.024}
{"smiles": "COc1c(CNC2CCOc3ccccc32)c(C)nn1C", "note": "(stereo unspecified)", "Percent Effect": -8.703}
{"smiles": "Cn1nccc1-c1ccc2nc(C3CCNCC3)nn2c1", "Percent Effect": 98.45}
{"smiles": "Cc1ccc(CN(CCCO)Cc2nc3ccccc3[nH]2)s1", "Percent Effect": -7.789}
{"smiles": "COc1ccc(-c2nc3c([nH]2)CCNC3C(=O)O)c2ccc(C)nc12", "note": "(stereo unspecified)", "Percent Effect": 11.46}
{"smiles": "COc1ccccc1[C@@H]1CN(CC2CCC2)C[C@H]1C(=O)O", "Percent Effect": -30.09}
{"smiles": "O=C(c1ccsc1)N1CCc2c(CNc3ncccn3)n[nH]c2C1", "Percent Effect": -3.042}
{"smiles": "COCCOc1ncccc1CNCc1c(C)nn(C)c1N(C)C", "Percent Effect": 5.631}
{"smiles": "CCN(CC)C(=O)CN1CCCC1C(=O)N(C)C", "note": "(stereo unspecified)", "Percent Effect": 1.193}
{"smiles": "O=C(NCc1nnc2n1CCCC2)N1CCc2sccc2C1", "Percent Effect": 127.9}
{"smiles": "Cc1cn(Cc2ccc(F)cc2)nc1N", "Percent Effect": 105.5}
{"smiles": "Cn1nnc2c1C(COCC1CC1)CN(C(=O)C1=CCCC1)C2", "note": "(stereo unspecified)", "Percent Effect": -1.372}
{"smiles": "Cc1c(Cl)c(C(=O)N2C[C@@H](C(=O)O)[C@H](c3cccnc3)C2)nn1C", "Percent Effect": 7.348}
{"smiles": "Cc1nnc(NC(=O)N2CCCCC2CCO)s1", "note": "(stereo unspecified)", "Percent Effect": -9.567}
{"smiles": "O=C1OCCN1CCSc1nnnn1CC(F)(F)F", "Percent Effect": -1.95}
{"smiles": "CCOc1ccc2nc(CN3CCC(CN)C3)ccc2c1", "note": "(stereo unspecified)", "Percent Effect": 6.34}
{"smiles": "CC(C)C(Sc1nnc(C2CC2)n1C1CC1)C(=O)NCc1cccnc1", "note": "(stereo unspecified)", "Percent Effect": 2.12}
{"smiles": "CNC(=O)c1cccc(CN2CCN(C3=NCC(C)(C)S3)CC2)c1", "Percent Effect": 103.7}
{"smiles": "CC1CN(C)c2ccccc2CN1C(=O)c1cc[nH]c(=O)c1", "note": "(stereo unspecified)", "Percent Effect": -17.5}
{"smiles": "Clc1cccc(Cl)c1CN(CCCN1CCOCC1)Cc1cccnc1", "Percent Effect": 149.3}
{"smiles": "O=C(N1CCCC1)N1CCCC(c2nccn2Cc2ccncc2)C1", "note": "(stereo unspecified)", "Percent Effect": 19.93}
{"smiles": "Cc1ccccc1OCC(=O)NCC(c1ccc(N(C)C)cc1)N(C)C", "note": "(stereo unspecified)", "Percent Effect": 129.5}
{"smiles": "CC(=O)N(Cc1noc(C)n1)C1CCN(Cc2ccc(C#N)cc2)C1", "note": "(stereo unspecified)", "Percent Effect": 102.5}
{"smiles": "O=C1N[C@H]2OCCC[C@H]2[C@H](c2ccccc2)N1", "Percent Effect": 111.8}
{"smiles": "Fc1ccc(N2CCC3(CC2)CC(OCc2cccnc2)CO3)cc1.O=C(O)C(F)(F)F", "note": "(stereo unspecified)", "Percent Effect": -13.34}
{"smiles": "CNc1ncc(C(=O)N2CCC3(CC2)Nc2ccccc2NC3=O)cn1", "Percent Effect": -19.06}
{"smiles": "COC(=O)CNC(=O)CCCn1cnc2ccccc2c1=O", "Percent Effect": 126.5}
{"smiles": "OCC1(CNC2CCc3cc4c(cc32)OCCO4)CC1", "note": "(stereo unspecified)", "Percent Effect": -8.17}
{"smiles": "CC(NCc1nnc2n1CCCC2)c1nc(-c2cccs2)no1", "note": "(stereo unspecified)", "Percent Effect": -0.8773}
{"smiles": "COCC(C)N1CCc2onc(-c3ccc(F)c(F)c3)c2C1", "note": "(stereo unspecified)", "Percent Effect": -3.283}
{"smiles": "c1cncc(CN2CCn3cc(CN4CCCCC4)nc3C2)c1", "Percent Effect": 99.27}
{"smiles": "CCc1cc(NCCC(F)(F)F)nc(N2CCOCC2)n1", "Percent Effect": -15.1}
{"smiles": "CC(C)(C)SCCCC(=O)N1CCC(Nc2cccnn2)CC1", "Percent Effect": -0.09307}
{"smiles": "CCn1ccnc1C1CCN(C(=O)C(O)c2ccc(Cl)cc2)CC1", "note": "(stereo unspecified)", "Percent Effect": -5.147}
{"smiles": "Cn1cc(C(NCCc2ccccn2)c2cccc(F)c2)cn1", "note": "(stereo unspecified)", "Percent Effect": -5.902}
{"smiles": "CCC[C@@H]1CN(Cc2ccc(C(F)(F)F)nc2)C[C@H]1NS(C)(=O)=O", "Percent Effect": -0.637}
{"smiles": "Cc1cccc(Cc2cc(C)nc(C3CCCNC3)c2)c1", "note": "(stereo unspecified)", "Percent Effect": 70.21}
{"smiles": "Cn1cnc(-c2ccc(F)cc2)c1NC(=O)CCNC(=O)C(C)(C)C", "Percent Effect": -6.706}
{"smiles": "COCC(=O)N1CCCC(c2nc(N(C)C)ncc2-c2ccccc2)C1", "note": "(stereo unspecified)", "Percent Effect": 96.39}
{"smiles": "Cn1cnnc1C1CCCN(C(=O)COc2ccccc2Cl)C1", "note": "(stereo unspecified)", "Percent Effect": 152.2}
{"smiles": "CCN(CC(=O)N(C)C)C(=O)C(C)(C)c1ccc2c(c1)OCCO2", "Percent Effect": -3.526}
{"smiles": "Cc1cc(CNc2ccc(CC(=O)N(C)c3ccccc3)cc2)no1", "Percent Effect": -7.262}
{"smiles": "O=C(COCc1ccccc1)N1CCN(Cc2ccccc2F)C(=O)C1", "Percent Effect": -37.48}
{"smiles": "COc1ccc(CN2C[C@H](N3CCCC3=O)[C@@H]3OCCC[C@@H]32)cc1.O=C(O)C(F)(F)F", "Percent Effect": 8.325}
{"smiles": "CCCn1[nH]cc/c1=N\\C(=O)CN1CCCC1Cn1cc(C)cn1", "note": "(stereo unspecified)", "Percent Effect": -13.34}
{"smiles": "O=C(CO)N1CC[C@@H](N2CCN(c3ccccc3F)CC2)[C@H](O)C1", "Percent Effect": 5.557}
{"smiles": "O=C1CC(c2cccs2)c2snc(C(=O)O)c2N1", "note": "(stereo unspecified)", "Percent Effect": 12.4}
{"smiles": "COCCN(Cc1ccc(F)cc1Cl)C(=O)c1cnn(C)c1C", "Percent Effect": -5.759}
